# Compounds with a hit are over-represented: about 4.8% of the library has one in this group of screens.
# DAX1 inh-1 – DAX1 (NR0B1) inhibitors on StAR promoter, primary screen, cell-based, luminescence, SF-1 (NR5A1), full-length DAX-1; HEK293T StAR-luciferase reporter, SF-1/DAX-1 repression relief; inhibition, % at 6.8 µM; 1.1% of 370,000 active;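 active = inhibition above the mean over all tested compounds plus 3 SD, cut at about 3.6% in these data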;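 also: 0% = DAX-1 cells with DMSO and 100% = cells lacking DAX-1 with DMSO; higher inhibition means more luminescence from relief of DAX-1 repression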
# ssDAF12 agonist – S. stercoralis DAF-12 nuclear receptor activators, primary screen, cell-based, luminescence, HEK293, GRIP1 co-expression, lit1-tk-luc; Nuclear hormone receptor DAF-12 (Strongyloides stercoralis); HEK293 ssDAF-12/GRIP1 lit1-tk-luc reporter; % of 3 µM dafachronic acid response; activation, % at 6.8 µM; 1% of 370,000 active; AID 652126, 2013;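 active = activation above the mean over all tested compounds plus 3 SD, cut at about 0.9% in these data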;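 also: 0% = DMSO-only wells and 100% = 3 µM delta7-dafachronic acid wells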
# hcDAF-12 act – H. contortus DAF-12 nuclear receptor activators, primary screen, cell-based, luminescence, HEK293, lit1-tk-luc reporter | HEK293 hcDAF-12 lit1-tk-luc reporter; 0% DMSO, 100% Δ7-dafachronic acid | activation, % at 6.8 µM | 1.4% of 370,000 active | AID 652067, 2013;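 active = activation above the mean of all tested compounds plus 3 SD, cut at about 5.5% in these data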;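 also: 100% = response to 3 µM Δ7-dafachronic acid high control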
# DAX1 inh-2 – DAX1 (NR0B1) inhibitors, primary screen, cell-based, HEK293, Gal4-DAX1, luciferase luminescence; AID 504766, 2011; 0.99% of 340,000 active; inhibition, % at 6.75 µM; HEK293 Gal4-DAX1 luciferase reporter;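 active = inhibition above the mean over all tested compounds plus 3 SD, cut at about 4.2% in these data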;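 also: 0% = DAX1-transfected cells with DMSO and 100% = empty-vector control cells with DMSO; inhibition shows as a rise in luminescence from relieved DAX1 repression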
# Target sequence (P51843 207-470 limits assumed): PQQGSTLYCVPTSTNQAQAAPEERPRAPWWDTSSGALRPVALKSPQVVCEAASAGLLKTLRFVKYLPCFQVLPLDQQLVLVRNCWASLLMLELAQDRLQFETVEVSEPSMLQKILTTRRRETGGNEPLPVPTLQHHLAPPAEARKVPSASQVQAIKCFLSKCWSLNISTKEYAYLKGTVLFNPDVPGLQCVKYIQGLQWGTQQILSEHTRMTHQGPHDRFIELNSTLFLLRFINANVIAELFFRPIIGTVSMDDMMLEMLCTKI
# SMARCA2 activ – SMARCA2 (BRM) function activators, primary screen, cell-based, luminescence, high throughput; MG213 cells, MMTV-luciferase reporter, dexamethasone, overnight; activation, % at 9.1 µM; 1% of 370,000 active; in the data active = activation above about 7.8%;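 also: 0% = vehicle wells and 100% = reference activator wells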
# hgDAF-12 ag – H. glycines DAF-12 receptor agonists, primary screen, cell-based, luminescence, HEK293, GAL4 fusion, UAS-luciferase. activation, % at 6.8 µM. HEK293 GAL4-hgDAF12 UAS-luciferase reporter, agonist luminescence; normalized to butyrate control. 1.8% of 370,000 active. Nuclear hormone receptor DAF-12 (Heterodera glycines), GAL4 fusion. AID 687014, 2013;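 active = activation above a cutoff set at the mean of all screened compounds plus 3 SD, cut at about 10% in these data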;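 also: 0% = DMSO wells and 100% = sodium butyrate wells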
# SMARCA2 conf – SMARCA2 (BRM) function activators, confirmation, cell-based, luminescence, triplicate | activation, % at 9.1 µM | 30% of 3,500 active | MG213 cells, MMTV-luciferase with dexamethasone, overnight; MG213 cells expressing E1A, Rb sequestered; DMSO wells 0%, reference activator 100% | shares compounds with SMARCA2 activ;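 active = activation above its plate's cutoff, the mean activation of tested wells plus 3 SD, cut at about 7.9% in these data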
# GAL4-VP16 Luc – GAL4-VP16 luciferase reporter activation, counter-screen for SMARCA2 (BRM) activator project, cell-based, pG5luc, luminescence, high throughput; shares compounds with SMARCA2 activ; HEK293 GAL4-VP16 pG5luc reporter; scaled: DMSO wells 0%, SAHA wells 100%; activation, % at 9.1 µM; 41% of 3,500 active;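 active = activation above the solvent-only control well mean plus 3 SD, averaged across control plates, cut at about 5.2% in these data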
# * hit, by the source's call; / = no result shown.
SMILES,DAX1 inh-1,ssDAF12 agonist,hcDAF-12 act,DAX1 inh-2,SMARCA2 activ,hgDAF-12 ag,SMARCA2 conf,GAL4-VP16 Luc
COc1ccc(CCNC(=S)Nc2cc(C)cc(C)c2)cc1,0,-1,0,1,0,1,/,/
COc1ccc(-n2cnc(=S)[nH]c2=S)cc1,-1,0,2,-1,14*,3,21*,2
CC1CCCN(C(=O)COC(=O)c2ccc3[nH]c4c(c3c2)CCCC4)C1 (configuration not stated),0,-1,0,0,8.1*,2,4,4
CCOc1cc(/C=N/Nc2nc(Nc3ccccc3)nc(N3CCCCC3)n2)ccc1OCC(=O)O,0,-1,-1,0,-4,-1,/,/
CCCC(=O)N1CCCC1(C)C(=O)N(C)Cc1cccc2ccccc12 (configuration not stated),-2,-1,-1,/,-4,-4,/,/
O=[N+]([O-])c1cccc(-c2ccc(C(=S)N3CCN(c4ccccc4)CC3)o2)c1,-1,-1,-1,/,4,1,/,/
CCN(CC)C(=O)c1cc2c(=O)c3cc(F)ccc3oc2nc1C,1,0,1,0,9.6*,5,4,4
c1ccc(CN2CCC(Nc3nc(-c4cccnc4)nc4ccccc34)CC2)cc1,0,-1,0,0,8.5*,1,19*,2
COc1ccc(OC)c(C2CC(=O)c3c([nH]c(C(=O)OCC4CCCO4)c3C)C2)c1 (configuration not stated),1,-1,-1,0,-2,-3,/,/
COc1ccc(N2C(=S)N(C(=O)c3ccccc3)C(=Nc3ccccc3)C2=Nc2ccccc2)cc1,1,-1,0,-2,11*,5,2,3
COc1cc2nc(C3CCC3)nc(N3CCN(c4ccccn4)CC3)c2cc1OC,/,/,/,-2,/,/,/,/
CN(Cc1ccco1)C(=O)CCc1nc2sc3c(c2c(=O)[nH]1)CCCC3,-1,-1,0,2,8.2*,-1,2,0
c1ccc2oc(C3=NNC(=NC4CC4)SC3)cc2c1,1,0,6.8*,2,9.5*,7,0,6.5*
COc1cc(/C=C2/SC(=Nc3ccc(O)cc3)NC2=O)cc(OC)c1O,-2,-2,-2,0,8.9*,-2,4,1
Cc1cccc(NC(=O)/C=C/c2cccs2)n1,3,0,6.2*,1,12*,13*,8.2*,7.9*
CC(=O)Nc1ccc(NCN2C(=O)[C@@H]3[C@H]4CC[C@H](C4)[C@@H]3C2=O)cc1,0,-1,0,1,8.9*,-1,-4,0
O=C(NCc1ccco1)c1noc2c1CCCCC2,1,-2,1,3,10*,5,4,1
Nc1cc(N)nc(SCCc2ccccc2)n1,0,-1,0,0,9.5*,4,3,1
O=[N+]([O-])c1ccc2[nH]c(=S)[nH]c2c1,0,-1,-1,-2,10*,-2,11*,0
CN(Cc1ccccc1)C(=O)CN1C(=O)NC2(CCCC2)C1=O,-1,-1,1,0,-1,2,/,/
Cc1ccc(C(=O)CSc2nnc(-c3ccco3)n2Cc2ccccc2)cc1,0,-1,-2,0,11*,3,6,4
COc1ccc(N2CCN(C(=O)c3ccc(-c4ccccc4)cc3)CC2)cc1,0,-2,-2,0,-3,-1,/,/
Cc1ccccc1NC(=O)COC(=O)c1cc[n+]([O-])cc1,1,-1,-1,0,-2,-1,/,/
CCOc1ccc(Nc2nc(N)c([N+](=O)[O-])c(N3CCN(CC)CC3)n2)cc1,0,-1,-1,1,12*,-2,1,2
CC(=O)c1cccc(NC(=O)Cc2ccc3c(c2)CCCC3)c1,-1,-1,-3,0,-2,-2,/,/
SMILES,DAX1 inh-1,ssDAF12 agonist,hcDAF-12 act,DAX1 inh-2,SMARCA2 activ,hgDAF-12 ag,SMARCA2 conf,GAL4-VP16 Luc
O=C(NC1=NCCS1)c1ccc(C(F)(F)F)cc1,1,-1,1,1,2,6,/,/
COC(=O)c1cc(-c2ccc(OC)cc2)on1,0,-2,-2,-1,0,-1,/,/
O=c1cc(-c2ccccc2)[nH]n1-c1ccccc1,-1,-2,0,0,-3,-2,/,/
Nc1nc2n(n1)C(c1cccs1)CC(c1ccccc1)N2 (configuration not stated),0,-2,-2,-1,1,-1,/,/
CCc1cccc(CC)c1NC(=O)C(CC)Sc1nc2ccncc2[nH]1 (configuration not stated),0,-1,-1,0,8.3*,-1,0,1
O=C(Cc1ccc(F)cc1)Nc1nccs1,0,-1,0,0,0,1,/,/
Cc1ccccc1NC(=O)NC(N)=O,0,-1,2,1,-4,3,/,/
O=C(NC(=S)N1CCc2ccccc21)c1ccccc1,0,0,4,0,8.5*,-1,2,1
CCCC(=O)Nc1ccc(NC(=O)c2ccco2)c(OC)c1,3.7*,0,2,1,9.7*,6,7,6.5*
CCCOc1ccc(N2C(=O)CC(SCC(N)C(=O)OCC)C2=O)cc1 (configuration not stated),0,-1,1,1,-1,-1,/,/
COc1cc(/C=N/Nc2ccccc2)ccc1OC(=O)c1cccs1,0,-1,1,/,9.7*,-1,3,3

# Screens: PubChem, The Scripps Research Institute Molecular Screening Center
